Test [1] can be described thus: anti-His antibody binders, primary screen, artefact control for SMM control protein annotation, biochemical, small-molecule microarray, 635 nm fluorescence (AID 1128).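 Note: score merges feature fluorescence with signal-to-noise for each printed compound spot.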 The settings on record: anti-His Alexa647 antibody binding, higher = more signal.
The test system of test [2] is Human papillomavirus type 1a E7 protein (residues 1-88). Briefly: HPV1a E7 small-molecule binders, primary screen, biochemical, small-molecule microarray, residues 1-88, 635 nm (AID 1129). The settings on record: small-molecule microarray binding, fluorescence 635 nm; higher = more signal.
For test [3], the target named is Focal adhesion kinase 1 (Homo sapiens) (UniProt Q05397). Briefly: small-molecule microarray binders of FAK, primary screen, biochemical, 635/667 nm fluorescence, BSA, DTT (AID 1130).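 Note: composite of spot emission at 667 nm and signal to noise over triplicate slides.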 The settings on record: PTK2 binding, 635 nm fluorescence, higher = more signal.
Sequence of Focal adhesion kinase 1 (Homo sapiens) (Q05397 whole entry, looked up): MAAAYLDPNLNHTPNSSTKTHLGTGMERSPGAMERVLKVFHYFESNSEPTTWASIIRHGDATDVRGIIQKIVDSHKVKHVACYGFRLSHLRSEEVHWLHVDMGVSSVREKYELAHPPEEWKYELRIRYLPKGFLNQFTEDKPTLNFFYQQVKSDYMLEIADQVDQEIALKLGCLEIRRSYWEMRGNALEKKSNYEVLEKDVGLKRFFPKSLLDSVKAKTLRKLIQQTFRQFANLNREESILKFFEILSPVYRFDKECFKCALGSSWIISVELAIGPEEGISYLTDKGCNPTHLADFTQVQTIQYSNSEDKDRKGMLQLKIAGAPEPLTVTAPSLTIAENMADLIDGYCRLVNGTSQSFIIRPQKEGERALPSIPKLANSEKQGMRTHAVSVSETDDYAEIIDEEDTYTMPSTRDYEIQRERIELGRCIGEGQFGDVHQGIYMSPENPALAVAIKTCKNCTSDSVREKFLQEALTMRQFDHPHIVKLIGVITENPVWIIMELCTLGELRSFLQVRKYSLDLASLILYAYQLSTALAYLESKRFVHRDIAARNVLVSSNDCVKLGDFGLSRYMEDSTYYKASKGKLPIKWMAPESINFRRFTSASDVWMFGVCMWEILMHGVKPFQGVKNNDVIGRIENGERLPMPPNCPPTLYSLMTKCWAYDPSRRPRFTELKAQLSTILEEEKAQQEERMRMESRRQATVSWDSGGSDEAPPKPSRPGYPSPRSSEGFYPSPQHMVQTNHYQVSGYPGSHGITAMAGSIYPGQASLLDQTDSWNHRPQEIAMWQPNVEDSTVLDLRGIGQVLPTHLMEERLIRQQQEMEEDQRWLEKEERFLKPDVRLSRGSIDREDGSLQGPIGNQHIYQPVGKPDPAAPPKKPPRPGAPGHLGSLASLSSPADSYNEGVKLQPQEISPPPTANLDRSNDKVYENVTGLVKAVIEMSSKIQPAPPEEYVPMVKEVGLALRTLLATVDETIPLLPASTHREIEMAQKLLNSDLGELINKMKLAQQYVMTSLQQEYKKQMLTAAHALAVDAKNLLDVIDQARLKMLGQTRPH
The subject of test [4] is Fibrinogen (Alexa647-labelled). Briefly: fibrinogen binders on compound microarrays, profiling panel, artefact control for SMM control-protein annotation, biochemical, small-molecule microarray, 635/667 nm fluorescence (AID 1131).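 Note: z-score merges 667 nm fluorescence with per-spot signal-to-noise over triplicate slides.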 As to conditions: fibrinogen-A647 binding fluorescence, higher = more signal.
Test [5] concerns the target Follistatin (Homo sapiens) (UniProt P19883). Briefly: follistatin binders on small-molecule microarrays, primary screen, biochemical, small-molecule microarray, 635/667 nm fluorescence (AID 1132). The settings on record: FST binding, 635 nm fluorescence, higher = more signal.
The target of test [6] is Fibroblast growth factor 2 (Homo sapiens) (UniProt P09038). Briefly: FGF2 binders on small-molecule microarrays, primary screen, biochemical, small-molecule microarray, 635/667 nm fluorescence (AID 1133). The settings on record: small-molecule microarray binding, FGF2, fluorescence 635/667; higher = more signal.
Sequence of Fibroblast growth factor 2 (Homo sapiens) (P09038 whole entry, looked up): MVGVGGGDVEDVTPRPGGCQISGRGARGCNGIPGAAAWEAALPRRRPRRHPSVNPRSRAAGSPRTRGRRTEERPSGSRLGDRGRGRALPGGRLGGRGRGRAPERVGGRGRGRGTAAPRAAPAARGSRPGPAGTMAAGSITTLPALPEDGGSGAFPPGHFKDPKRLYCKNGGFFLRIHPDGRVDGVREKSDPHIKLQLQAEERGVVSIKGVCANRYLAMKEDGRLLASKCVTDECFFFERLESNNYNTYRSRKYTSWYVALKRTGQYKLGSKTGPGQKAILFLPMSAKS
Test [7] can be described thus: mitochondrial membrane potential change in A549 cells, profiling panel, cell-based, JC-1 fluorescence, basal, 24 h, 100 nL (AID 1138).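 Note: A549 lung adenocarcinoma cells under basal conditions with no added stimulus; test concentration not given here.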 The settings on record: higher = more signal.
For another test, the system named is Lefty1. Briefly: Lefty1 binders on small-molecule microarrays, primary screen, biochemical, small-molecule microarray, 635/667 nm fluorescence (AID 1139). The settings on record: small-molecule microarray binding, fluorescence 635/667; higher = more signal.
The subject of test [8] is wheat germ agglutinin (Triticum aestivum), Alexa647-labelled. Briefly: wheat germ agglutinin binders on compound microarrays, profiling panel, artefact control for SMM control-protein annotation, biochemical, small-molecule microarray, 635/667 nm fluorescence (AID 1140).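 Note: score merges 667 nm feature emission with signal to noise over triplicate slides.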 As to conditions: WGA-A647 binding, 635 nm fluorescence, higher = more signal.
For test [9], the target named is Luciferin 4-monooxygenase (Photinus pyralis) (UniProt P08659). Briefly: firefly luciferase enzyme inhibitors, primary screen, biochemical, luminescence, purified enzyme, 2006 set (AID 1141).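 Note: cell-free assay with purified firefly luciferase at 100 ng per well in PBS; test concentration not given here.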 As to conditions: SteadyGlo luminescence, 30 min, higher = more signal, called active from +8 up or from −8 down.
Sequence of Luciferin 4-monooxygenase (Photinus pyralis) (P08659 whole entry, looked up): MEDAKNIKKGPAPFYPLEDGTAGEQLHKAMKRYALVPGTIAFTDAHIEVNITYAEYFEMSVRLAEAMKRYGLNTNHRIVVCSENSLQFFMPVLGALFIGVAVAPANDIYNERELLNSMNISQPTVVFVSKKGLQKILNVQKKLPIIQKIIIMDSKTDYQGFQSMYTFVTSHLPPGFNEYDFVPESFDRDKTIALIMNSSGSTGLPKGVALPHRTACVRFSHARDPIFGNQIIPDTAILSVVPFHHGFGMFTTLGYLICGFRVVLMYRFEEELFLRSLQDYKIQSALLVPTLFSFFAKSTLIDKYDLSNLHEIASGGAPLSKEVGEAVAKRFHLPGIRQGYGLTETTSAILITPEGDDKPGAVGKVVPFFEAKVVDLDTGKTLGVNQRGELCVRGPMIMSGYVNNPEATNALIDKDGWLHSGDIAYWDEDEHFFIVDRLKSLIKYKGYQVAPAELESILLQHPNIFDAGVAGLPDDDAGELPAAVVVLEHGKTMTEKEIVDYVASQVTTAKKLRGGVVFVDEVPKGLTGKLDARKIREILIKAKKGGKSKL
Test [10] relates to Wnt5a (protein binding on small-molecule microarray). Briefly: Wnt5a binders on small-molecule microarray, primary screen, biophysical, 635/667 nm fluorescence (AID 1142).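 Note: fluorescence read at 667 nm with signal to noise per printed feature.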 As to conditions: 635 nm fluorescence, higher = more signal.
Test [11] in a line: cell viability in Huh7 cells, primary screen, cytotoxicity control for HCV replication inhibitor project, CellTiter-Glo luminescence, basal, 48 h (AID 1143).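 Note: Huh7 hepatoma cells carrying a hepatitis C replication reporter with no stimulus; test concentration not given here.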 The settings on record: Huh7 HCV replicon, higher = more signal, called active from +8 up or from −8 down. (In general: ATP-based viability assays read luminescence as a measure of living cells.)
A short description of test [12]: CREB reporter modulators without forskolin, primary screen, cell-based, PC12, CRE-LacZ reporter, unstimulated (AID 1145). As to conditions: no forskolin, luminescence, 4.5 h, higher = more signal, called active from +8 up or from −8 down.
Test [13] in a line: CREB reporter modulators under forskolin, primary screen, cell-based, PC12, CRE-LacZ reporter, forskolin-stimulated (AID 1146).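 Note: PC12 cells with 6xCRE LacZ reporter stimulated by forskolin 10 µM; beta-galactosidase reporter signal reflecting CREB driven transcription.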 The settings on record: luminescence, 4.5 h, higher = more signal, called active from +8 up or from −8 down.
Test [14] concerns the target Streptavidin (Streptomyces avidinii) (UniProt P22629). Briefly: streptavidin binders on small-molecule microarray, primary screen, artefact control for SMM compound annotation, biophysical, 635/667 nm fluorescence (AID 1147).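 Note: signal reflects streptavidin binding to arrayed compounds as a control protein.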 As to conditions: streptavidin binding, higher = more signal.
Test [15] is described as follows: small-molecule binders of probe aInhba, primary screen, biochemical, small-molecule microarray, 635/667 nm fluorescence (AID 1148).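 Note: score merges 667nm spot fluorescence with signal-to-noise for antibody binding to printed compounds.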 The settings on record: higher = more signal.
In test [16] the target is Torsin-1A (Homo sapiens) (UniProt O14656). Briefly: torsin A binders from cell lysate, primary screen, small-molecule microarray, wild-type, 635/667 nm (AID 1149). As to conditions: COS7 hTOR1A-WT lysate, 635 nm fluorescence, higher = more signal.
Sequence of Torsin-1A (Homo sapiens) (O14656 whole entry, looked up): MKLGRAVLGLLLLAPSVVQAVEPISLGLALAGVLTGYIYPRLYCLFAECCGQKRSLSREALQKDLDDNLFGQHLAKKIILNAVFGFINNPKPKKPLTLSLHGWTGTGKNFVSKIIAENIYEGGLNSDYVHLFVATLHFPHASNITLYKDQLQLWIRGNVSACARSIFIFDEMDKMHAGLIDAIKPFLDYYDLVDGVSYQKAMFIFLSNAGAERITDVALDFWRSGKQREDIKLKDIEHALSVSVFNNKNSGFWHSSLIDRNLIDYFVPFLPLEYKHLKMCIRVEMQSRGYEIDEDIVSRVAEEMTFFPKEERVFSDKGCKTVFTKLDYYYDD
Test [17] shares this target. Briefly: small-molecule binders of mutant TOR1A in lysate, primary screen, cell lysate, small-molecule microarray, COS7 lysate, 635/667 nm fluorescence (AID 1150).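 Note: score pools 667 nm emission and signal to noise measuring lysate protein binding.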 The settings on record: COS7 hTOR1A mutant lysate, 635 nm fluorescence, higher = more signal.
Test [18] concerns Sonic hedgehog protein (Shh). Briefly: small-molecule binders of Shh protein, primary screen, biochemical, small-molecule microarray, 635/667 nm fluorescence (AID 1151).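 Note: Shh protein binding to compounds spotted on small-molecule microarray slides; score combines spot fluorescence intensity with signal-to-noise across triplicate slides.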 As to conditions: small-molecule microarray binding, 635 nm fluorescence; higher = more signal.
Test [19] is described as follows: P. aeruginosa biofilm formation inhibitors, primary screen, PAO1 strain, BacTiter-Glo luminescence, LB-PBS (AID 1144). The settings on record: 12 h, higher = more signal.

Each structure is given as a SMILES string. Where “and” joins values, the source holds several entries; their conditions need not be identical. Equal entries are not always repeated. Calls of active or inactive are those of the source. Unless noted, the rule behind the calls is not given here.

Sequence of Follistatin (Homo sapiens) (P19883 whole entry, looked up): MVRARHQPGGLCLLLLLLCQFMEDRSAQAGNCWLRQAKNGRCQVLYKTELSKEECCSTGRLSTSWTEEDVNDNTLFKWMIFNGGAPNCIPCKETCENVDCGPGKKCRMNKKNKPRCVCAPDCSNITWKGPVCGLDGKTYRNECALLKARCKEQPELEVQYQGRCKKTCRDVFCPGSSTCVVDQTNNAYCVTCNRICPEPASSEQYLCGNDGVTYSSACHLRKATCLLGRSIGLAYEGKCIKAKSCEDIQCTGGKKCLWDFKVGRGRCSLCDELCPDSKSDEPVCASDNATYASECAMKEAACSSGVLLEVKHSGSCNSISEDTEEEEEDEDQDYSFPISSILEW
Sequence of Streptavidin (Streptomyces avidinii) (P22629 whole entry, looked up): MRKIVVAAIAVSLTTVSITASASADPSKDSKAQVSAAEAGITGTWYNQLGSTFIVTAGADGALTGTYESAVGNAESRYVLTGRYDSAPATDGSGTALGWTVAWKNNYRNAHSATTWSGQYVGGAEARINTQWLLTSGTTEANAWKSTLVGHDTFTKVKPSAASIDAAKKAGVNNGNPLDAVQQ

In the case of `CC(C)N1CC=CC23O[C@@H]4C=CCCOC(=O)C4[C@H]2C(=O)N(C(C)CO)[C@@H]3C1=O` (some centres undefined), the composite z-score in [1] is 0.412 and -0.876; in test [2] it was -0.149 and -1.45; in [3], -0.214 and -0.327; in test [4], -0.367 and -0.617; in [5] it was -1.72 and -1.22; in test [6], -1.55 and -0.107. Moreover, the composite z-score with Lefty1 is -0.674 and -1.22; in test [8] it was -0.759 and -1.45; in test [10], 0.797 and -0.143; in test [14] it was -0.55 and 1.17; in test [15], -0.128 and -0.176; with Torsin-1A (Homo sapiens) [16], 0.0687 and -0.403. The composite z-score in the test with Torsin-1A (Homo sapiens) [17] is -0.0439 and 0.0427; in test [18] it was -0.0042 and -0.188. Also, the z-score in test [7] is 0.615 and 0.4; in [9], -0.509 (inactive) and -0.916 (inactive); in [11], -0.909 (inactive) and 0.0354 (inactive); in test [12], -0.631 (inactive) and -0.753 (inactive); in test [13] it was -0.0522 (inactive) and -0.428 (inactive).
Regarding `O=c1n(-c2ccccc2)c(=O)n2n1CC[C@@H]1C(=NOC[C@@H](O)COCc3ccco3)[C@H]3O[C@H]3[C@@H](O)[C@@H]12`, the composite z-score in [1] was 0.196 and 1.9; in test [2], 0.0776 and -0.425; in test [3], 0.828 and -0.367; in test [4], -0.309 and -0.105; in test [5], 1.15 and 0.461; in test [6] it was 1.02 and 0.96. In addition, the composite z-score with Lefty1 is 1.43 and 0.459; in test [8], -0.392 and 0.0106; in [10], 0.0145 and -0.152; in test [14] it was 0.312 and 0.0894; in test [15] it was -0.0963 and -0.0407; with Torsin-1A (Homo sapiens) [16], 0.716 and 0.965. Moreover, the composite z-score with Torsin-1A (Homo sapiens) [17] is 0.289 and 0.457; in test [18], 1.7 and 0.769. In addition, the z-score in [7] was -0.642 and -0.729; in [9], 0.0662 (inactive) and -0.214 (inactive); in test [11], -2.38 (inactive) and 1.16 (inactive); in test [19], -0.58 (inactive) and 0.962 (inactive); in [12], 0.875 (inactive) and -0.227 (inactive); in [13] it was -0.218 (inactive) and 0.761 (inactive).
Turning to `C=CCN(CCCCC)C(=O)C1N(c2ccc(CCO)cc2)C(=O)C2C(C(=O)O)C3C=CC21O3` (centres undefined), the composite z-score in test [1] was -1.26 and -0.352; in test [2], -1.44 and -0.943; in test [3] it was -0.886 and -0.776; in [4], -0.916 and -0.657; in test [5] it was -0.974 and -0.877; in [6], -0.989 and -0.883. Further, the composite z-score in the test on Lefty1 is -1.47 and -0.885; in [8], 0.961 and -0.241; in test [10] it was -0.479 and -0.327; in test [14] it was -1.64 and -1.36; in [15] it was -0.206 and 0.789; in the test with Torsin-1A (Homo sapiens) [16] it was -1.94 and -0.448. Further, the composite z-score with Torsin-1A (Homo sapiens) [17] is 0.101 and -1.53; in test [18] it was -0.568 and 2.02. Further, the z-score is 0.157 and -0.0775 in test [7]; -0.929 (inactive) and -0.832 (inactive) in test [9]; -0.641 (inactive) and -0.552 (inactive) in test [11]; 0.839 (inactive) and 0.128 (inactive) in test [19]; -0.48 (inactive) and -0.619 (inactive) in test [12]; 0.589 (inactive) and -0.601 (inactive) in test [13].
Turning to `CCOC(=O)C[C@H]1[C@H](OC(=O)c2ccccc2-c2ccccc2)[C@@H](NC(=O)Cc2ccc(OC)cc2)c2cc(OCCCO)ccc2N1C(=O)Cc1ccc(OC)cc1`, the composite z-score in test [1] was -0.109 and -0.161; in [2], 0.8 and -0.925; in test [3], 0.14 and -0.217; in [4] it was 0.325 and 0.237; in test [5] it was 0.214 and -0.173; in test [6], -0.0463 and -0.423. Moreover, the composite z-score in the test on Lefty1 is 0.517 and -0.0509; in test [8], 0.484 and -0.261; in [10], 0.18 and 0.0684; in test [14], 0.325 and -0.401; in test [15], 0.0082 and 0.109; in the test with Torsin-1A (Homo sapiens) [16], -0.0109 and -0.752. For the same compound, the composite z-score is 0.24 and 0.161 with Torsin-1A (Homo sapiens) [17]; 0.857 and -0.501 in test [18]. Besides, the z-score in [7] is 1.91 and 0.598; in [9], -1 (inactive) and 0.591 (inactive); in [11], -0.093 (inactive) and -0.267 (inactive); in [19], 0.0825 (inactive); in test [12], 0.656 (inactive) and 0.671 (inactive); in test [13], -1.2 (inactive) and 0.454 (inactive).
